Data from PubChem BioAssay.
“And” between values parts separate entries of the source, which are not always exact repeats. Identical values can stand only once. The source made the active and inactive calls. The rule behind the calls is not given here. Where a SMILES comes first, the peptide text is derived from it. [ ]: non-standard residue; d: D form. The star is where a group is joined. ξ: configuration not given here. Boc = CC(C)(C)OC(=O)*; ξV = CC(C)C(N)C(=O)O; OBn = c1ccc(CO*)cc1

How the values were obtained:
[1] = system: Botulinum neurotoxin type F light chain protease (Clostridium botulinum); assay: Botulinum neurotoxin type F light chain protease inhibition, multiplex microsphere flow cytometry, validation set (AID 588459); details: multiplex microsphere protease substrate cleavage assay, at 10 µM, hits give high values
[2] = target: Botulinum neurotoxin type A (Clostridium botulinum) (UniProt P0DPI0); assay: BoNT/A light chain protease inhibitors, biochemical, multiplex microsphere flow cytometry, validation set (AID 588460); details: at 10 µM, hits give high values
[3] = target: Lethal factor (Bacillus anthracis) (UniProt P15917); assay: Lethal factor protease inhibitors, Bacillus anthracis, multiplex microsphere cleavage assay, validation set (AID 588461); details: flow cytometry, at 10 µM, hits give high values

Measured: inhibition

Sequence of Botulinum neurotoxin type A (Clostridium botulinum) (P0DPI0 whole entry, looked up): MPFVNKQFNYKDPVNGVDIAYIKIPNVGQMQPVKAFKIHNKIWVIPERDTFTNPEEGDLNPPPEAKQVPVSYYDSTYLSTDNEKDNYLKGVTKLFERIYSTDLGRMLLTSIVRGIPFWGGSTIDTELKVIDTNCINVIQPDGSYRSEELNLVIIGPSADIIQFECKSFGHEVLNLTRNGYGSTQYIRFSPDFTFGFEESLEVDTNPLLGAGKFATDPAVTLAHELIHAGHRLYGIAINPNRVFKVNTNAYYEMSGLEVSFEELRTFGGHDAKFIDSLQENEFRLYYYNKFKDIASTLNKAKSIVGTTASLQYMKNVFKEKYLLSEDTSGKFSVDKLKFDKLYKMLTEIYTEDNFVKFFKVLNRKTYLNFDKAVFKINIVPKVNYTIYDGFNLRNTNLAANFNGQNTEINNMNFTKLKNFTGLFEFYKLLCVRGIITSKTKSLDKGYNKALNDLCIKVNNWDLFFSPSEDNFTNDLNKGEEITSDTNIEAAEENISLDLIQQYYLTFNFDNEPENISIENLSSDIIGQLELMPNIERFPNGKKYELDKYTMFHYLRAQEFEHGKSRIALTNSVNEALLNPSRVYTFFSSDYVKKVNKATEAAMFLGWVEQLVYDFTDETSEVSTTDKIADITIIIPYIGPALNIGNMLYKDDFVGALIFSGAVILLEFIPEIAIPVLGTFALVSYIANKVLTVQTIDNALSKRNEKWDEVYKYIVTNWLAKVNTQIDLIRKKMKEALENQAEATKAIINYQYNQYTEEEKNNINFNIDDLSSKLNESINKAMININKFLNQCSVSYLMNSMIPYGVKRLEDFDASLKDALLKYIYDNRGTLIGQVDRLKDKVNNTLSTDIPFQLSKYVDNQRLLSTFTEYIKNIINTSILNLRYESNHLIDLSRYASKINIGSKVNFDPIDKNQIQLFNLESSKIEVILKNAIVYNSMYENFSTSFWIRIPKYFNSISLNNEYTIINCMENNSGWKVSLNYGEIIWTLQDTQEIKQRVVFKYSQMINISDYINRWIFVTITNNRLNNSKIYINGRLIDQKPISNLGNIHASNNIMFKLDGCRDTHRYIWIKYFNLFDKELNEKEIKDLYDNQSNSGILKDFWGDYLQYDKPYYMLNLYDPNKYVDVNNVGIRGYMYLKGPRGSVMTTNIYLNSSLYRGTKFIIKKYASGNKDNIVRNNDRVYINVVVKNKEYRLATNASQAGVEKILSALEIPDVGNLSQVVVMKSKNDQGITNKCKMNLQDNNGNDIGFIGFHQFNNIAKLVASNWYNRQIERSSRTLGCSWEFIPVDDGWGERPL
Sequence of Lethal factor (Bacillus anthracis) (P15917 whole entry, looked up): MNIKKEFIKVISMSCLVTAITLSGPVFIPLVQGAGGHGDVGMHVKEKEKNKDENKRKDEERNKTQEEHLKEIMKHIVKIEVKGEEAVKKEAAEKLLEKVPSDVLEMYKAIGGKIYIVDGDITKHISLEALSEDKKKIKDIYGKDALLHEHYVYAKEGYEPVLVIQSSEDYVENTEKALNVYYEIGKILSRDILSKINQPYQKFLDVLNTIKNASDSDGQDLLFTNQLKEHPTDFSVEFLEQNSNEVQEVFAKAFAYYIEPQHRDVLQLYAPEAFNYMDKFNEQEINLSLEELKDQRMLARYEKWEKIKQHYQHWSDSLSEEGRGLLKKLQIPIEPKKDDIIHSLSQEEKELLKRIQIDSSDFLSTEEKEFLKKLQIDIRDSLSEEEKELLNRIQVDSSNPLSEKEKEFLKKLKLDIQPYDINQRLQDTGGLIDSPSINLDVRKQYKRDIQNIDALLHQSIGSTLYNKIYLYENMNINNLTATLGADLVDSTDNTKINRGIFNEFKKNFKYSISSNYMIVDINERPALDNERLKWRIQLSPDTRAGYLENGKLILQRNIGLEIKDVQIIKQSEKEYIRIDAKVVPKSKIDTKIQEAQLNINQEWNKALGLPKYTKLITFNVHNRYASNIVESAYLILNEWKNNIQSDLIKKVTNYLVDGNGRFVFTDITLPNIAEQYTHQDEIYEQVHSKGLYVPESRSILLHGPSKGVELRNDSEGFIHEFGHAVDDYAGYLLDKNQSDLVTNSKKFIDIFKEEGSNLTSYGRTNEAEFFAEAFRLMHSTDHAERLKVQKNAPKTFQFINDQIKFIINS

NS(=O)(=O)c1cc2c(cc1Cl)NC(CSCc1ccccc1)=NS2(=O)=O
inactive: [1] -4.8% | [2] 0% | [3] -2.3%

COc1ccc(-c2cc(=O)oc3c(C)c(O)c(CN(C)C)cc23)cc1
inactive: [1] 11.3% | [2] 0.6% | [3] -2.1%

CC(=O)OCC[N+](C)(C)C
inactive: [1] -3.2% and 0.5% | [2] 0.2% and -1.8% | [3] 3.8% and -0.3%

CC(=O)[C@H]1CC[C@H]2[C@@H]3C[C@H](C)C4=CC(=O)CC[C@]4(C)[C@H]3[C@@H](O)C[C@]12C
inactive: [1] 5.1% | [2] 0.9% | [3] -8.6%

CC(=O)NC(C(=O)NCC(N)=O)C(C)C (configuration not stated) (Ac-[ξV]-Gly-NH2)
inactive: [1] -3% | [2] 0.1% | [3] 0.5%

NC(N)=NC(=O)Cc1c(Cl)cccc1Cl
inactive: [1] -3.3% | [2] -1.8% | [3] -3.1%

N#Cc1cc2c([nH]c1=O)CCCC2
inactive: [1] -0.1% | [2] -0.6% | [3] 2.6%

CC(C)CC(NC(=O)C(NC(=O)OC(C)(C)C)C(C)C)C(=O)NC(CCC(=O)OCc1ccccc1)C(N)=O (stereo not drawn) (Boc-Val-Leu-Glu(OBn)-NH2; configuration not given here)
inactive: [1] 2.1% | [2] -1.3% | [3] -0.4%

O=C(COc1ccccc1)N1CCN(c2ccccc2)CC1
inactive: [1] -3.8% | [2] 0% | [3] -0.7%
